Shown are actives, neighbours in structure and some others; about 18% of the full set was active somewhere.
DT40 TDP1 CPT: DT40-hTDP1 cell growth loss with CPT. Potency, µM (top dose mostly 46.2 µM), for the others: at the top dose activity change, negative = growth inhibition, hits mostly inhibitors. chicken DT40 Tdp1-/-;hTDP1 cells + 20 nM CPT, ATP luminescence, 48 h. AID 686979. 420,000 tested, 12% active; further: potency means the concentration at half of the fitted maximal effect; nearly all actives have a fitted effect of over 55% in size
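Chicken DT40 Tdp1-/- cells complemented with human TDP1, 400 cells/well, exposed to compounds plus 20 nM camptothecin for at least 48 h at 37 C; viability read as ATP content by CellTiter-Glo luminescence.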
CtBP-E1A blk: CtBP/E1A binding inhibition; AlphaScreen GST-E1A/His-CtBP binding, 1536-well; hits give low values; activity change, % (no concentration beside the values); 340,000 tested, 0.49% active; AID 651724; in the data active means activity change below about -65%; inconclusive means mostly about -30% to -63%
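AlphaScreen with 125 nM GST-E1A and 125 nM His-CtBP (5X stocks) in Tris pH 8.0, 300 mM NaCl, BSA, Tween 20, TCEP. Compounds preincubated 2 h at 37 deg C, then glutathione donor/nickel acceptor beads added for 1 h at 37 deg C in dark.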
TDP1 block: blocks human tyrosyl-DNA phosphodiesterase 1; 350,000 tested, 0.28% active; Potency, µM (titrated, usually from 130 µM), for inactives: at the top dose activity change, negative = inhibition, hits mostly inhibitors; recombinant TDP1, AlphaScreen DNA substrate cleavage; further: potency means the concentration at half of the fitted maximal effect; nearly all actives have a fitted effect of over 40% in size
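AlphaScreen read-out: signal falls as enzyme removes the 3' tyrosine-FITC from a 5'-biotinylated DNA oligo (15 nM, 5 min, RT). Enzyme was E. coli-made recombinant Tdp1 at 1 nM, exposed to compound for 15 min beforehand; beads 10 ug/ml, 10 min.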
Six1-Eya2 inh: Six1/Eya2 interaction inhibition; Q15475+O00167; 360,000 tested, 0.56% active; activity change, % (test concentration not listed); AID 651725; AlphaScreen GST-Six1/His-Eya2 binding, biochemical; hits give low values; in the data active means activity change below about -65%; inconclusive means mostly about -30% to -63%
Target sequence (O00167 whole entry, looked up): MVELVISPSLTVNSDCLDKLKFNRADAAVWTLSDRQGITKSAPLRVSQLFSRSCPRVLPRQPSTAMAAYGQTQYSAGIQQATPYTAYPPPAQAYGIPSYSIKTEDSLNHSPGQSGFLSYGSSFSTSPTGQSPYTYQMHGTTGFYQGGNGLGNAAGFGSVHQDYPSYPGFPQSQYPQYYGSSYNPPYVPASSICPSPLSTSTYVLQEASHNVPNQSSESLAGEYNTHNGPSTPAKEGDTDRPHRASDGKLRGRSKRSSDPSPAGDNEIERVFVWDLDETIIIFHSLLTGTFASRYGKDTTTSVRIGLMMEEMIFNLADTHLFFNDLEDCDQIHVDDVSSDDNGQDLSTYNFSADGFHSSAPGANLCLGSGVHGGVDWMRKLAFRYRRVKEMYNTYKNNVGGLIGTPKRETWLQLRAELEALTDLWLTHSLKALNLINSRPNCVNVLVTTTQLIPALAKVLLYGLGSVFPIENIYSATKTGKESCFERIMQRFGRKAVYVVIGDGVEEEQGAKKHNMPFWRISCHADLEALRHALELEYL
Target sequence (Q15475 whole entry, looked up): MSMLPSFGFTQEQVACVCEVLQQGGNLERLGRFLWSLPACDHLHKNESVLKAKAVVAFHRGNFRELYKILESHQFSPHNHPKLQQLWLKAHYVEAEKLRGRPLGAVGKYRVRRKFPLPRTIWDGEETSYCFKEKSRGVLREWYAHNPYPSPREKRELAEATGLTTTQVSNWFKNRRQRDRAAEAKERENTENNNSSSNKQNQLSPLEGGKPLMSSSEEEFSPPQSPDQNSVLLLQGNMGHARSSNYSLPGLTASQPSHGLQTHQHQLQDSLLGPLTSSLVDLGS
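Homogeneous AlphaScreen proximity assay pairing GST-Six1 with His-tagged Eya2 (added as 5X mix: 250 nM and 500 nM) in 50 mM Tris pH 8.0, 300 mM NaCl, 1 mM TCEP. Glutathione donor and nickel acceptor beads; 1 h, 37 °C, dark.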
DT40 TDP1 no CPT: qHTS for Inhibitors of human tyrosyl-DNA phosphodiesterase 1 (TDP1): qHTS in cells in absence of CPT | DT40 Tdp1-/- hTDP1 cells, no CPT, ATP luminescence, 48 h | Potency, µM (top dose mostly 46.2 µM), for the others: at the highest dose activity change, negative = growth inhibition, actives largely listed as inhibitors | 420,000 tested, 15% active; further: potency means the concentration at half of the fitted maximal effect; nearly all actives have a fitted effect of over 55% in size
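Camptothecin absent (DMSO only). Human TDP1-complemented DT40 knockout cells, 400 cells/well, 37 °C for minimum 48 hr; ATP measured via CellTiter-Glo, 30 min dark incubation, luminescence.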
IL-1B inflam inh: blocks inflammasome-driven IL-1 beta release | THP-1 LPS/ATP IL-1B secretion, AlphaLISA, 16 h; hits give low values | activity change, % at 57.5 µM | 360,000 tested, 4.7% active | AID 743279; in the data active means activity change below about -50%; inconclusive means mostly about -30% to -49%
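THP-1 cells pretreated 1 hr with compounds (up to 57.5 uM final), then stimulated with LPS (250 ng/mL final) plus ATP (1.25 mM final); secreted IL-1B measured by AlphaLISA after 16 hr, decreased signal indicating inhibition.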
Active calls of the source: *. Unless noted, the call rests on the fitted dose curve; in most records, active means well fitted curve in the direction sought with a large enough effect; inconclusive means small, poorly fitted or top-dose-only effect, or another doubt; inactive means no such curve, though single readings can be large; an effect the other way counts as inactive or inconclusive. On the % scale 0 is the no-effect control and ±100 the full control effect.

`CCOC(=O)N1CCN(S(=O)(=O)c2cccc3cccnc23)CC1` gave DT40 TDP1 CPT 8.9%, CtBP-E1A blk 2.7, TDP1 block 4.0%, Six1-Eya2 inh 1.1, DT40 TDP1 no CPT 8.0% and IL-1B inflam inh 23.9.
Screening Cc1c(NC(=O)c2ccc(Cl)c([N+](=O)[O-])c2)cccc1-n1cnnn1 returned DT40 TDP1 CPT inconclusive, CtBP-E1A blk -3.6, TDP1 block -0.4%, Six1-Eya2 inh -2.8, DT40 TDP1 no CPT inconclusive and IL-1B inflam inh -99.0*.
`CCOC(=O)C1CCN(Cc2cc(Cl)c3ccccc3c2O)CC1` gave DT40 TDP1 CPT 18.4µM*, CtBP-E1A blk 0.1, TDP1 block 7.8%, Six1-Eya2 inh -8.0, DT40 TDP1 no CPT inconclusive and IL-1B inflam inh -13.8.
For COc1ccc(N=CC2=C(O)CC(c3ccccc3)CC2=O)c(OC)c1 (stereo not drawn) the results were DT40 TDP1 CPT 18.4µM*, CtBP-E1A blk 2.5, TDP1 block 0.0%, Six1-Eya2 inh 7.4, DT40 TDP1 no CPT 14.6µM* and IL-1B inflam inh 4.2.
`CCOC(=O)CNC(=O)Cc1ccc(OC)cc1` gave DT40 TDP1 CPT -4.2%, CtBP-E1A blk -3.8, TDP1 block 1.2%, Six1-Eya2 inh 0.7 and DT40 TDP1 no CPT -4.9%.
`CCCCNC(=O)c1nc(C2CCNCC2)oc1-c1cccc(C(F)(F)F)c1` gave DT40 TDP1 CPT inconclusive, CtBP-E1A blk 2.6, Six1-Eya2 inh -12.0, DT40 TDP1 no CPT inconclusive and IL-1B inflam inh inconclusive.
`CCc1ccc(/C=C2/SC(=S)N(CCC(=O)NCCCN3CCOCC3)C2=O)cc1` gave DT40 TDP1 CPT -30.0%, CtBP-E1A blk -6.9, TDP1 block 11.0%, Six1-Eya2 inh -4.5, DT40 TDP1 no CPT -21.3% and IL-1B inflam inh -29.5.
For C/C(=N\NC(=O)c1cccc(N/N=C(\C)c2cc(O)ccc2O)c1)c1cc(O)ccc1O the results were DT40 TDP1 CPT 11.6µM*, CtBP-E1A blk inconclusive, TDP1 block 8.2%, Six1-Eya2 inh inconclusive, DT40 TDP1 no CPT 16.4µM* and IL-1B inflam inh 0.0.
For Cc1ccn2cc(CCNS(=O)(=O)c3ccc(F)c(C(F)(F)F)c3)nc2c1 the results were DT40 TDP1 CPT -10.1%, CtBP-E1A blk 3.4, TDP1 block 3.3%, Six1-Eya2 inh -4.0, DT40 TDP1 no CPT inconclusive and IL-1B inflam inh -9.5.
CC1(C(=O)Nc2ccc(Cl)c(C(F)(F)F)c2)Cc2c(-c3cccc(C(N)=O)c3)ccnc2O1 (stereo not drawn) was read as DT40 TDP1 CPT 10.3µM*, CtBP-E1A blk inconclusive, Six1-Eya2 inh -19.5, DT40 TDP1 no CPT 6.51µM* and IL-1B inflam inh 0.0.
Cc1csc(SCC(=O)Nc2sccc2C(N)=O)n1 was read as DT40 TDP1 CPT -15.4%, CtBP-E1A blk -6.2, TDP1 block 5.3%, Six1-Eya2 inh -8.8, DT40 TDP1 no CPT -28.2% and IL-1B inflam inh -9.1.
`O=C(COC(=O)/C=C/c1cccc(Br)c1)NC1CCCCCC1` gave DT40 TDP1 CPT -15.7%, CtBP-E1A blk -4.1, TDP1 block 0.3%, Six1-Eya2 inh 1.1, DT40 TDP1 no CPT 8.7% and IL-1B inflam inh -3.5.
CN(Cc1cnn(Cc2ccccc2)c1)C(=O)c1cccc(S(=O)(=O)N2CCOCC2)c1 was read as DT40 TDP1 CPT 7.31µM*, CtBP-E1A blk 11.4, TDP1 block 2.1%, Six1-Eya2 inh 3.5, DT40 TDP1 no CPT 5.8µM* and IL-1B inflam inh 54.2.
`CN(C)S(=O)(=O)c1ccc(Cl)c(C(=O)Nc2nc3ccccc3[nH]2)c1` gave DT40 TDP1 CPT -24.4%, CtBP-E1A blk inconclusive, TDP1 block 1.8%, Six1-Eya2 inh -0.5, DT40 TDP1 no CPT -23.2% and IL-1B inflam inh -7.5.
For NC(=O)Cc1nc(-c2ccc(Br)cc2)cs1 the results were DT40 TDP1 CPT -9.0%, CtBP-E1A blk -14.0, TDP1 block -2.7%, Six1-Eya2 inh 1.0, DT40 TDP1 no CPT -26.3% and IL-1B inflam inh -3.8.

Compound activity as filed in PubChem.
